Results on eight molecules are retold here after PubChem BioAssay.

Active and inactive are the calls of the source. Unless noted, how the calls were made is not given here.

Test [1] has as its system Wnt5a (protein binding on small-molecule microarray). As to the kind of experiment: small molecules binding Wnt5a protein – biophysical, small-molecule microarray, 635/667 nm fluorescence, primary screen (AID 1142).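 Further: fluorescence read at 667 nm with signal to noise per printed feature.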 Conditions: 635 nm fluorescence, higher = more signal.
Test [2] in a line: ATP-based viability of Huh7 replicon cells – cell-based, CellTiter-Glo luminescence, basal, 48 h, cytotoxicity control for HCV replication inhibitor project, primary screen (AID 1143).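 Further: Huh7 hepatoma cells carrying a hepatitis C replication reporter with no stimulus; test concentration not given here.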 Conditions: higher = more signal, called active from +8 up or from −8 down. A general note: In antiviral work, replicon cells carry a viral genome segment that copies itself.
Test [3] can be described thus: Pseudomonas biofilm growth suppression – PAO1 strain, BacTiter-Glo luminescence, LB-PBS, primary screen (AID 1144). Conditions: P. aeruginosa PAO1 biofilm, 12 h, higher = more signal.
Test [4] is described as follows: basal CRE-LacZ reporter activity in PC12 – cell-based, unstimulated, primary screen (AID 1145). The conditions noted are these: no forskolin, luminescence, 4.5 h, higher = more signal, called active from +8 up or from −8 down.
Test [5] can be described thus: forskolin-driven CRE-LacZ activity in PC12 – cell-based, CRE-LacZ reporter, forskolin-stimulated, primary screen (AID 1146).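 Further: PC12 cells with 6xCRE LacZ reporter stimulated by forskolin 10 µM; beta-galactosidase reporter signal reflecting CREB driven transcription.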 The conditions noted are these: luminescence, 4.5 h, higher = more signal, called active from +8 up or from −8 down.
The target in test [6] is Streptavidin (Streptomyces avidinii) (UniProt P22629). In words: compounds binding control protein streptavidin – biophysical, small-molecule microarray, 635/667 nm fluorescence, artefact control for SMM compound annotation, primary screen (AID 1147).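 Further: signal reflects streptavidin binding to arrayed compounds as a control protein.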 The conditions noted are these: higher = more signal.
Chain of Streptavidin (Streptomyces avidinii) (P22629 whole entry, looked up): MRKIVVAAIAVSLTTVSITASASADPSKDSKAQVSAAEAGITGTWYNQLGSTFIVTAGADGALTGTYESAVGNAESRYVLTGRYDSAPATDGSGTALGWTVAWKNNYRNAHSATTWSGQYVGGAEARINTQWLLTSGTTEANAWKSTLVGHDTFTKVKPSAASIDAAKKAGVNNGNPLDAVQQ
Test [7] in a line: probe aInhba binding on compound microarray – biochemical, small-molecule microarray, 635/667 nm fluorescence, primary screen (AID 1148).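 Further: score merges 667nm spot fluorescence with signal-to-noise for antibody binding to printed compounds.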 The conditions noted are these: higher = more signal.
The target in test [8] is Torsin-1A (Homo sapiens) (UniProt O14656). In words: TOR1A wild-type binding on microarray – cell lysate, small-molecule microarray, lysate, 635/667 nm, primary screen (AID 1149). The conditions noted are these: COS7 hTOR1A-WT lysate, 635 nm fluorescence, higher = more signal.
Chain of Torsin-1A (Homo sapiens) (O14656 whole entry, looked up): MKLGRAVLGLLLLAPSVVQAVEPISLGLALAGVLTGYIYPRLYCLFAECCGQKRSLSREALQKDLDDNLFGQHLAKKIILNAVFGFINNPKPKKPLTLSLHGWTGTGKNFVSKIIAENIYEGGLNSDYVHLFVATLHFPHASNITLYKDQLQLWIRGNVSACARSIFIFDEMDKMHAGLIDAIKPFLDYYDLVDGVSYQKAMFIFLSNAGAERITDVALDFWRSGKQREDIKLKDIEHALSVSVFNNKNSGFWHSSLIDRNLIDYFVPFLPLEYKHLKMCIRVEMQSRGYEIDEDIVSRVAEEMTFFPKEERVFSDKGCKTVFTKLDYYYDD
For test [9] the target is unchanged. In words: torsin A mutant lysate binding on microarrays – cell lysate, small-molecule microarray, COS7 lysate, 635/667 nm fluorescence, primary screen (AID 1150).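 Further: score pools 667 nm emission and signal to noise measuring lysate protein binding.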 The conditions noted are these: COS7 hTOR1A mutant lysate, 635 nm fluorescence, higher = more signal.
The subject of test [10] is Sonic hedgehog protein (Shh). In words: Sonic hedgehog microarray binding compounds – biochemical, small-molecule microarray, 635/667 nm fluorescence, primary screen (AID 1151).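 Further: Shh protein binding to compounds spotted on small-molecule microarray slides; score combines spot fluorescence intensity with signal-to-noise across triplicate slides.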 The conditions noted are these: 635 nm fluorescence, higher = more signal.
Test [11] can be described thus: optical density shifts of acrAB sulA E. coli – strain DRC41, OD650, 48 h, E. coli filamentation inducer project, primary screen (AID 1152).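 Further: E. coli MC1000 strain DRC41 lacking acrAB efflux pump and sulA.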 Conditions: higher = more signal, called active from +8 up or from −8 down.
A short description of test [12]: probe aLefty1 binding on compound microarray – biochemical, small-molecule microarray, 635/667 nm fluorescence, primary screen (AID 1153).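 Further: score merges spot fluorescence with signal-to-noise ratio from the scanned slide images.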 Conditions: higher = more signal.
The nature of test [13]: plasmodial surface anion channel blockers, osmotic lysis – cell-based, P. falciparum Indochina, OD700, 1 h, primary screen (AID 1154). The conditions noted are these: P. falciparum Indochina infected RBC osmotic lysis, higher = more signal, called active from +8 up or from −8 down.
Test [14] in a line: plasmodial surface anion channel blockers, osmotic lysis – cell-based, P. falciparum Indochina, OD700, 2 h, primary screen (AID 1155).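 Further: lysis reports solute entry through the parasite surface anion channel PSAC.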 Conditions: P. falciparum Indochina infected erythrocytes, higher = more signal, called active from +8 up or from −8 down.
Test [15] in a line: changes in parasitized red cell lysis, either direction – P. falciparum Indochina, OD700, 3 h, PSAC antagonist project, primary screen (AID 1156). The conditions noted are these: P. falciparum-infected erythrocytes, osmotic lysis, higher = more signal, called active from +8 up or from −8 down.
Test [16] can be described thus: plasmodial surface anion channel blockers, osmotic lysis – cell-based, P. falciparum Indochina, OD700, 18 h, primary screen (AID 1157). Conditions: P. falciparum Indochina infected erythrocytes, osmotic lysis OD700, 18 h; higher = more signal, called active from +8 up or from −8 down.
The nature of test [17]: S6 kinase pathway phospho-S6 level changes – cell-based, A549, cytoblot, luminescence, serum-stimulated, primary screen (AID 1158).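 Further: serum-stimulated A549 lung adenocarcinoma cells; signal is phosphorylated S6 detected by cytoblot immunostaining with HRP secondary.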 Conditions: 5 h, higher = more signal.
Test [18] has as its target NADPH oxidase 2 (Homo sapiens) (UniProt P04839). In words: compounds shifting NOX2 Amplex Red fluorescence – cell-based, HEK293-NOX2, PMA-stimulated, NOX inhibitor project, primary screen (AID 1159). Further: test concentration not given here. Conditions: 45 min, higher = more signal, called active from +8 up or from −8 down.
The target of test [19] is NADPH oxidase 4 (Homo sapiens) (UniProt Q9NPH5). As to the kind of experiment: compounds shifting NOX4 Amplex Red fluorescence – cell-based, HEK293-NOX4, tetracycline-induced, NOX inhibitor project, primary screen (AID 1160). The conditions noted are these: HEK293-NOX4, Amplex Red H2O2 fluorescence, 45 min; higher = more signal, called active from +8 up or from −8 down.
Chain of NADPH oxidase 4 (Homo sapiens) (Q9NPH5 whole entry, looked up): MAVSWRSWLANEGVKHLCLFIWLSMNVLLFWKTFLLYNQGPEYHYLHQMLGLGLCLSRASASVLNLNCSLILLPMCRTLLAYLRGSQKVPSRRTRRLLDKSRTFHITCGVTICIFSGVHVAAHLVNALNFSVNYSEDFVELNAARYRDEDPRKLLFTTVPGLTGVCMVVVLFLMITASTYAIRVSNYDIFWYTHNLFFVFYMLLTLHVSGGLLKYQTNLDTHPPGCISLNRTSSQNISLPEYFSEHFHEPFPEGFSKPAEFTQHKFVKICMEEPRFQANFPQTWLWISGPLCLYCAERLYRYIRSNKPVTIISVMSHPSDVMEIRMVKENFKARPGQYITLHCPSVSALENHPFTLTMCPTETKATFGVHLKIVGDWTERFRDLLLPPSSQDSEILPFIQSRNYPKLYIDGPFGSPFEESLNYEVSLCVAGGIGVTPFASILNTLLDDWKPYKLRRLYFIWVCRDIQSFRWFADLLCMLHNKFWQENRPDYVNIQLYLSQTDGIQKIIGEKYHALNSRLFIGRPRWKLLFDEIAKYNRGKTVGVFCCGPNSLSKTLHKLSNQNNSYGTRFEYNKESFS
Test [20] concerns the target NADPH oxidase 5 (Homo sapiens) (UniProt Q96PH1). As to the kind of experiment: compounds shifting NOX5 Amplex Red fluorescence – cell-based, HEK293-NOX5, NOX inhibitor project, primary screen (AID 1161). Conditions: HEK293-NOX5, ionomycin, 45 min, higher = more signal.

Chain of NADPH oxidase 5 (Homo sapiens) (Q96PH1 whole entry, looked up): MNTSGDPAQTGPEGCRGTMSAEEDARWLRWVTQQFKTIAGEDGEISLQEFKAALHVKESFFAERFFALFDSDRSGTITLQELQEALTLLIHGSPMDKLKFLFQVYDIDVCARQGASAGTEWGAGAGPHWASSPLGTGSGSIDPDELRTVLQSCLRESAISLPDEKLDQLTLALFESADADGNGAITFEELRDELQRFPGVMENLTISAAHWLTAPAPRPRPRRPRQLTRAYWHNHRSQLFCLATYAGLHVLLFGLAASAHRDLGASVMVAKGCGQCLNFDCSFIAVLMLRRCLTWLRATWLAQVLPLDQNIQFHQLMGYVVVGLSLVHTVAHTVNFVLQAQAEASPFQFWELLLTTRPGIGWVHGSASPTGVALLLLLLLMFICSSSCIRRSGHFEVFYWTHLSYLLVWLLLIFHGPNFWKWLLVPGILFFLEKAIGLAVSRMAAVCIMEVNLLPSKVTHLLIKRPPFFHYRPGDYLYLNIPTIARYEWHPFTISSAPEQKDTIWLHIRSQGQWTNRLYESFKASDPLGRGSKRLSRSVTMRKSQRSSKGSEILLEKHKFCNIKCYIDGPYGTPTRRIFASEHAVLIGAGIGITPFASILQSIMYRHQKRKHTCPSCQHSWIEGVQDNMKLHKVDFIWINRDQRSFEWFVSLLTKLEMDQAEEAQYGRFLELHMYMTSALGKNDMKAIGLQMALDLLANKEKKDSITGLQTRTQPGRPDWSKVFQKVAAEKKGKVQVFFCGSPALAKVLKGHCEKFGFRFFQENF
Chain of NADPH oxidase 2 (Homo sapiens) (P04839 whole entry, looked up): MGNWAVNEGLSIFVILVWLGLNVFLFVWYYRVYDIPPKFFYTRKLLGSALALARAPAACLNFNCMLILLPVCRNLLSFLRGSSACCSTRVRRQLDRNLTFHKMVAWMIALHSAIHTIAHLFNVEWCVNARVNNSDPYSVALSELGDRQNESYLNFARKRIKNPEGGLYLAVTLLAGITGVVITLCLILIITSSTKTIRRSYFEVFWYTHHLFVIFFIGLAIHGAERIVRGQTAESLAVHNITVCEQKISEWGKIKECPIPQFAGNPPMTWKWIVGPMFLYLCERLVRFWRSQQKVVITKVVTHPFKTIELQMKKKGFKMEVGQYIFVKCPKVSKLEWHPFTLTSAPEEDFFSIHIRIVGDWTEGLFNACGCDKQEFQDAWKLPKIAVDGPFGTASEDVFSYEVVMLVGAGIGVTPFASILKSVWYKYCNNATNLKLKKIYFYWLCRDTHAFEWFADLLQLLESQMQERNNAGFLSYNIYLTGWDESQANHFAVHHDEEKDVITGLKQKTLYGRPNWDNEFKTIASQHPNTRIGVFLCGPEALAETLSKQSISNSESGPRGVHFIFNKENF

In the case of `Cc1cc(C)c(-c2cc([C@H](C)ON=C3[C@H]4CCn5c(=O)n(-c6ccccc6)c(=O)n5[C@H]4[C@H](O)[C@@H]4O[C@H]34)on2)c(C)c1`, the composite z-score in test [1] was 0.266; in test [6], 0.548; in [7] it was -0.0066; with Torsin-1A (Homo sapiens) [8], 0.595; with Torsin-1A (Homo sapiens) [9] it was 0.754; in test [10] it was 0.767. This molecule also yielded a composite z-score in test [12] of 0.218. Besides, the z-score in test [2] was -1.72 (inactive); in test [3] it was 1.96 (inactive); in test [4], 0.229 (inactive); in test [5] it was 1.43 (inactive); in test [11] it was -0.0555 (inactive); in test [13], 1.43 (inactive). The z-score was 0.322 (inactive) in test [14]; 0.347 (inactive) in [15]; 0.391 (inactive) in [16]; -0.914 in test [17]; 0.0599 (inactive) in test [18]; 0.68 (inactive) in test [19]. In addition, in [20], the z-score was -0.114.

As for `COCCCNC(=O)[C@@]1(C)c2ccccc2C(=O)N(Cc2ccc(OC(F)(F)F)cc2)[C@H]1c1ccc(CO)cc1`, the composite z-score in test [1] was -0.0685; in test [6] it was -0.773; in [7], 0.185; with Torsin-1A (Homo sapiens) [8] it was 0.13; with Torsin-1A (Homo sapiens) [9], -0.17; in [10], -0.32. The composite z-score in test [12] was -0.191. For the same molecule, the z-score was -1.27 (inactive) in test [2]; -0.27 (inactive) in [3]; 0.585 (inactive) in test [4]; -0.0912 (inactive) in [5]; 0.906 (inactive) in test [11]; 2.23 (inactive) in [13]. For the same molecule, the z-score in [14] is 0.123 (inactive); in test [15], 1.06 (inactive); in [16], -0.0648 (inactive); in [17] it was -0.459; in test [18], -0.599 (inactive); in [19], 1.18 (inactive). Further, the z-score in [20] stood at 0.247.

Regarding `CC(=O)O[C@H]1C2=C(C(=O)[C@@H]3O[C@@H]31)[C@H]1C(C)O[C@@H]2[C@@]23C(=O)[C@@H]4O[C@@H]4[C@@H](O)C2=CO[C@H](C)[C@@H]13` (stereo not given in full), the composite z-score in test [1] is 0.129; in test [6], -0.503; in test [7] it was -0.214; with Torsin-1A (Homo sapiens) [8], 0.0116; with Torsin-1A (Homo sapiens) [9], 0.0652; in test [10], 0.283. In addition, the composite z-score in test [12] is -0.191. Also, the z-score in test [2] is -1.6 (inactive); in test [3], 0.968 (inactive); in [4], 0.108 (inactive); in test [5] it was 4.27 (inactive); in test [11], -0.0954 (inactive); in test [13], -0.0129 (inactive). Besides, the z-score in test [14] was -0.215 (inactive); in test [15] it was -0.0291 (inactive); in test [16], -0.12 (inactive); in test [17], -0.56; in [18] it was 0.735 (inactive); in test [19] it was 0.358 (inactive). The z-score in test [20] was -0.388.

As for `CC1(C)OCC(C(O)C2=CCCCC2=O)CO1` (stereo not given), the composite z-score in test [1] is 0.24; in test [6], 0.412; in [7], -0.133; with Torsin-1A (Homo sapiens) [8], 0.429; with Torsin-1A (Homo sapiens) [9] it was 0.803; in [10], 1.5. In addition, in [12], the composite z-score was 0.138. Moreover, the z-score in test [2] is 0.956 (inactive); in test [3] it was -0.432 (inactive); in test [4] it was -0.431 (inactive); in test [5] it was 0.476 (inactive); in test [11] it was -3.47 (inactive); in test [13] it was 0.0704 (inactive). Moreover, the z-score in test [14] is 0.137 (inactive); in [15], 0.864 (inactive); in test [16], 0.348 (inactive); in [17], 0.315; in test [18], 0.362 (inactive); in [19], -0.247 (inactive). Also, the z-score in [20] is 1.07.

On to `CCOC(=O)CCN1C(=O)[C@H]2[C@H]3[C@H](O)C=CC(=O)[C@@H]3CC[C@H]2C1=O`, for which the composite z-score in test [1] was -0.244; in [6] it was 0.225; in [7], 0.0104; in the test with Torsin-1A (Homo sapiens) [8], 0.327; in the test with Torsin-1A (Homo sapiens) [9], -0.364; in test [10], 0.425. The molecule also gave a composite z-score in test [12] of 0.0479. The z-score in test [2] was 0.507 (inactive); in test [3] it was -0.281 (inactive); in test [4], -0.115 (inactive); in test [5] it was -0.297 (inactive); in test [11], -0.221 (inactive); in test [13], -0.0882 (inactive). Further, the z-score in test [14] is 0.501 (inactive); in [15] it was -0.233 (inactive); in [16] it was 0.352 (inactive); in [17], 0.146; in test [18], 1.22 (inactive); in test [19] it was 0.463 (inactive). Moreover, the z-score in [20] is -0.244.

As for `CCN1C(=O)[C@H]2[C@H]3[C@H](O)[C@H](O)CC(=NOC(C)CN4CCCCc5nc(C)c(C)cc54)[C@@H]3CC[C@H]2C1=O` (stereo not given in full), the composite z-score was 0.185 in [1]; -0.0098 in test [6]; -0.024 in [7]; 0.763 with Torsin-1A (Homo sapiens) [8]; 0.769 in the test with Torsin-1A (Homo sapiens) [9]; 0.809 in [10]. Moreover, the composite z-score in test [12] was -0.106. Besides, the z-score in test [2] is 0.06 (inactive); in test [3], 1.07 (inactive); in [4], 0.778 (inactive); in test [5], 0.618 (inactive); in test [11], 0.803 (inactive); in test [13], 0.29 (inactive). The z-score in test [14] is 0.15 (inactive); in [15], 0.363 (inactive); in test [16], 0.317 (inactive); in [17], -0.518; in test [18], -0.588 (inactive); in test [19], -0.245 (inactive). The z-score in test [20] was -0.239.

As for `CCCNC(=O)OC[C@H]1O[C@H](CCON=C2[C@H]3CCn4c(=O)n(-c5ccccc5)c(=O)n4[C@H]3[C@H](O)[C@@H]3O[C@H]23)C=C[C@@H]1Oc1ccc(OC)cc1`, the composite z-score in [1] was 0.14; in test [6], -0.28; in test [7], 0.0294; in the test with Torsin-1A (Homo sapiens) [8], 0.0932; with Torsin-1A (Homo sapiens) [9] it was 0.565; in test [10], 0.572. In [12], this molecule yielded a composite z-score of 0.198. For the same molecule, the z-score in test [2] is -0.0238 (inactive); in test [3] it was 1.01 (inactive); in test [4], 0.899 (inactive); in [5] it was 0.301 (inactive); in [11], 0.653 (inactive); in test [13], 1.69 (inactive). Moreover, the z-score in test [14] is -0.0218 (inactive); in test [15], 0.378 (inactive); in test [16] it was 0.268 (inactive); in [17], -0.254; in test [18] it was -1.58 (inactive); in test [19] it was -0.373 (inactive). In addition, the z-score in [20] was -0.987.

Turning to `O=C1NC(=O)C2C1C=CC(C(O)Cc1ccccc1)N2Nc1ccccn1` (stereo not given), the composite z-score was 0.0926 in test [1]; 0.125 in [6]; -0.0039 in test [7]; 0.638 in the test with Torsin-1A (Homo sapiens) [8]; 0.933 in the test with Torsin-1A (Homo sapiens) [9]; 0.141 in [10]. The molecule also returned a composite z-score in test [12] of 0.165. The z-score in [2] was -0.151 (inactive); in test [3], -0.314 (inactive); in test [4], 0.0603 (inactive); in [5] it was 0.589 (inactive); in test [11] it was 0.79 (inactive); in test [13], 0.541 (inactive). Moreover, the z-score was -0.67 (inactive) in [14]; -0.255 (inactive) in test [15]; -0.422 (inactive) in test [16]; 0.91 in [17]; -1.58 (inactive) in test [18]; -2.54 (inactive) in [19]. Also, the z-score in test [20] was -1.8.
